# Assay outcomes deposited in PubChem BioAssay by University of Kansas High Throughput Screening Laboratory.
# mHTT CaM bind = mutant huntingtin-calmodulin interaction inhibitors – biochemical, AlphaScreen, primary screen | P42858 | AlphaScreen His-mHTT/GST-CaM binding, luminescence | inhibition, % at 15 µM | hit rate 3.6% among 190,000 | AID 1671202, 2021;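 also: 0% = both proteins with DMSO and 100% = one protein alone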
# Pf apPOL block = Pf-apPOL inhibitors, biochemical, fluorescence; Plasmodium falciparum apicoplast DNA polymerase (apPOL); Recombinant Pf-apPOL, molecular beacon fluorescence, 1.5 h; inhibition, % at 10 µM; hit rate 0.25% among 210,000; AID 1794808, 2022
# * hit, by the source's call; x = not tested or not shown. The full list was thinned out, with hits kept by preference. Rule as the data show it: active = inhibition above about 50%; inactive = the rest.
SMILES,mHTT CaM bind,Pf apPOL block
O=C(O)C(O)Cc1ccc(O)c(O)c1 (stereo unspecified),x,84.3*
COC(=O)c1cc(S(=O)(=O)N2CCCC2)oc1C,x,-5.4
O=C1c2ccccc2C(=O)c2c1oc1c3c(ccc21)OCN(C1CCCC1)C3,78.0*,49.5
COc1ccc(C=C2Oc3c(ccc4c3CN(Cc3cccnc3)CO4)C2=O)c(OC)c1,17.8,-5.0
CCc1[nH]nc(-c2cccc(F)c2)c1NC(=O)C(C)C,2.5,-1.1
CN(C)CCNC(=O)COc1ccc(C23CC4CC(CC(C4)C2)C3)cc1,95.4*,-3.1
CC(=O)NCCOc1cc(C)ccc1C(C)C,2.5,-1.2
CN(C)CCNC(=O)c1cccc(-c2nc(-c3ccccc3)no2)c1,-2.0,-2.9
C=CCOc1ccc(/C=c2\sc3nc(-c4ccc(OCC)cc4)nn3c2=O)cc1OC,-2.0,6.9
O=C(CN(C1CCCCC1)S(=O)(=O)c1ccccc1)N1CCN(c2ccc(F)cc2)CC1,60.4*,-5.3
Cc1cccc(CN2CCCC(C(=O)N3CCCCCC3)C2)c1 (stereo unspecified),1.1,-2.1
C[C@@]12CCC=C[C@H]1[C@H](c1ccc(F)c(Br)c1)N(Cc1ccccc1)C2=O,100.4*,3.2
Cc1cccc(C(=O)Nc2ccc(F)cc2)c1,-1.1,-4.4
Cn1nc(-c2nc(C3CC3)no2)c2c1CCN(C(=O)c1ccc(Cl)cc1)C2,-8.2,-2.0
O=S(=O)(c1ccc(-c2csc(=Nc3ccc(F)cc3)n2CCCO)cc1)N1CCOCC1,47.0,-2.0
CC(=O)c1cccc(N2C(=O)c3c(C)nc4ccccc4c3C2=O)c1,0.0,-1.5
Cc1ccc2[nH]c(=O)c(Cc3c(O)c4cc(C)ccc4[nH]c3=O)c(O)c2c1,-1.0,-0.3
O=S(=O)(c1ccc2nncn2c1)N(Cc1ccc(F)cc1)c1ccc(F)cc1,24.0,4.9
COc1cc(SC)ccc1C(=O)Nc1nc2ccc(S(C)(=O)=O)cc2s1,63.0*,-0.4
O=C(NCCCn1ccnc1)c1cc(-c2ccc(Br)cc2)nc2ccccc12,43.5,-2.3
O=C1OC(c2cccc(Cl)c2Cl)=N/C1=C\c1cccc(F)c1,9.0,5.6
O=C(CSc1nnc(-c2ccco2)c(-c2ccco2)n1)Nc1cccc(C(=O)O)c1,45.0,-3.8
O=C1c2ccccc2C(=O)c2c1oc1c3c(ccc21)OCN(Cc1ccccn1)C3,100.0*,-6.5
Oc1ccccc1-c1cc(-c2cccc(Br)c2)n[nH]1,96.1*,-10.3
CC(C)CC1C(=O)N(Cc2cn(Cc3ccco3)nn2)CCS(=O)(=O)N1Cc1ccc(-c2ccccc2)cc1 (stereo unspecified),67.8*,-3.7
SMILES,mHTT CaM bind,Pf apPOL block
CCOc1ccc(CN2CCc3nc(N4CCCC4)ncc3C2)cc1,18.4,7.2
CCn1nc(C(=O)Nc2cccnc2)cc1-c1cccc(OC)c1,7.5,-1.2
O=[N+]([O-])c1cccc(/C=C/c2ccc3ccccc3n2)c1,1.4,-4.5
c1cc2c(cc1CNc1ccc3cn[nH]c3c1)OCO2,63.7*,-6.1
Cc1ccc(-c2csc(/C(C#N)=C/c3ccc(O)cc3)n2)cc1,32.1,-4.6
O=C1NN(c2ccc(Cl)c(Cl)c2)C(=O)/C1=C/c1ccc(O)c(O)c1,73.0*,-1.3
CC(C)Oc1ccc(C(=O)Nc2c3c(nn2C(C)(C)C)CSC3)cc1,28.0,82.8*
CCCN(CCC)C(=O)Cc1cccs1,-1.8,-7.0
CC(C)C[C@@H](CO)N(Cc1ccccc1)S(=O)(=O)N(Cc1ccccc1)[C@@H](CO)CC(C)C,99.9*,-2.7
Cc1noc(C)c1C1CCCN1Cc1cc(Br)ccc1O (stereo unspecified),3.6,-4.1
CC(=O)N(CCC1(Cc2ccccc2)CCOC(C)(C)C1)Cc1ccccc1 (stereo unspecified),55.8*,-0.6
O=C(O)CCn1ccc(=O)[nH]c1=O,-0.3,-1.9
CCOC(=O)N1CCN(C(=O)c2cc(-c3ccco3)[nH]n2)CC1,-9.7,-5.5
Cc1cccc(NC(=O)COc2ccc(Br)cc2)n1,-19.8,-1.1
O=C(c1ccco1)N1CCC(Cc2nnc(-c3ccccc3)o2)CC1,1.6,1.8
COc1ccc(C2=N/C(=C\c3cc4ccccc4n3C(C)=O)C(=O)O2)cc1Br,4.0,-1.9
O=C(NC(Nc1ccc(Cl)cc1)C(Cl)(Cl)Cl)c1cccc([N+](=O)[O-])c1 (stereo unspecified),99.0*,-2.4
COc1ccc(Cc2nnc(NC(=O)Nc3cccc(C(F)(F)F)c3)o2)cc1,3.3,-10.1
CC(C)C(=O)N1CCCC(c2ccnc(Nc3ccccc3)n2)C1 (stereo unspecified),33.5,-4.5
Cc1ccc2cc3cc(C(=O)Nc4ccc(F)c(Cl)c4)oc3nc2c1,-6.0,10.9
O=C(O)CC(C(=O)O)n1nc(-c2ccccc2)cc1-c1ccccc1 (stereo unspecified),1.0,96.3*
CCCOC(=O)C1C2C=CC3(CN(c4ccc(OC)cc4)C(=O)C13)O2 (stereo unspecified),-3.3,-1.9
O=C(Nc1cccc(Br)c1)N1CCOc2ccccc21,-8.8,8.5
Cc1ccc(C2CC(C(F)(F)F)n3nc(C(=O)N4CCN(c5ccccc5)CC4)cc3N2)cc1 (stereo unspecified),90.0*,-10.9
COc1ccccc1OCCOc1ccc([N+](=O)[O-])cc1/C=C1/C(=O)N(c2ccccc2)N=C1C,4.0,10.8
SMILES,mHTT CaM bind,Pf apPOL block
COCCCNC(=O)N1CCC2(CC1)Nc1cc(F)ccc1-n1cccc12,61.5*,5.9
COc1cc(Cl)cc(/C=C2\C(=O)NN(c3cccc(Cl)c3)C2=O)c1O,58.0*,0.2
Cc1csc(COc2ccc(C(=O)N3CCN(c4ccccn4)CC3)cc2)n1,13.5,-19.1
CC(C)n1c(C2CCN(C(=O)c3cccc(Cl)c3)C2)nc2ccncc21 (stereo unspecified),-1.7,-6.1
c1ccc(CN2CCc3ccccc3C2)nc1,3.0,-3.8
COC(CNC(=O)CCn1nnc2ccccc2c1=O)OC,7.0,-5.5
COc1ccc(C2/C=C\CN(CC3CCCCC3)CC(=O)N2Cc2ccc(F)cc2)cc1 (stereo unspecified),33.5,-3.0
N#Cc1ccc(Cl)cc1NC(=O)C(=O)NCC(O)C1CCCCC1 (stereo unspecified),-7.8,-1.8
Cc1ccc2cccc(I)c2n1,x,-4.9
O=C(NCc1ccccc1)C1C2C=CC3(CN(Cc4cccs4)C(=O)C13)O2 (stereo unspecified),3.6,-2.0
OCCCc1nc2n(n1)C(c1cccc(Cl)c1)C=C(c1ccc(F)cc1)N2 (stereo unspecified),41.0,-6.5
CC(=O)Cc1nsc(NC(=O)c2csc3c2CCC(C)C3)n1 (stereo unspecified),7.6,-2.8
O=C(OCc1cc(-c2ccc(F)cc2F)on1)c1ccc(=O)oc1,99.7*,81.2*
Clc1cccc(Cl)c1CNc1ccc2c(c1)OCO2,68.9*,-2.8
